Drawing on PubChem BioAssay AID651812 (National Center for Advancing Translational Sciences (NCATS), 2012), this text covers Potency for 100 molecules.

In all, about 2,100 compounds went through this assay and about 650 (31%) were called active. About 16% were inconclusive and are not listed. Calls come from the whole dose curve; as a rule, active = well fitted inhibition curve with a large enough effect; inconclusive = small, poorly fitted or top-dose-only effect; inactive = flat fitted curve, though single readings scatter. The list shows a part of the results. Where a call stands in place of a potency, no number is given.
Potency is the fitted concentration of half-maximal effect.

A short description of this assay: qHTS for inhibitors of Vif-A3G interactions: Cherry picks. Note: nearly all actives have a fitted effect of over 80% in size. As to conditions: HeLa A3G-eYFP + Vif (tagged APOBEC3G with the HIV-1 protein that degrades it), 24 h; Potency: eYFP fluorescence increase; series mostly up to 36.9 µM. The method, boiled down:
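Cherry-picked compounds tested at several concentrations on A3G-eYFP/Vif HeLa cells for 24 hours; loss of Vif-driven degradation read as eYFP fluorescence by cytometric plate imaging, 488 nm excitation, 500-530 nm emission.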
In the case of `Cc1nnc(NC(=O)CSc2nc(C(C)C)nc3ccccc23)s1`, the Potency entry is “inactive”. Under `Cc1ccc(/C(C#N)=C\c2ccc(N3CCOCC3)o2)cc1` stands 19.8 µM (active); under `O=c1[nH]c2ccccc2nc1/C=C/c1ccc(F)cc1`, 14 µM (active).

As to `COc1ccc(/C=N/NC(=O)c2cccnc2)cc1CSc1ccccn1`, the Potency result was “inactive”. Turning to `CC(OC(=O)/C(C#N)=C/c1ccc(N(C)C)cc1)C(=O)N(C)Cc1ccccc1` (stereo not given), the Potency is 18.4 µM (active). `C/C(=N\Nc1nc(C)cc(-c2ccccc2)n1)c1ccc(F)cc1`: the Potency entry is “inactive”. With `COCCNC(=S)N/N=C(\C)c1ccc(OC(F)F)cc1`, the Potency result was “inactive”. As to `Oc1ccc(-c2nc(-c3ccc(O)c(O)c3)cs2)cc1`, the Potency result was “inactive”. With `Cc1ccc([N+](=O)[O-])cc1-c1ccc(/C=C(\C#N)c2[nH]nc(N)c2C#N)o1`, the Potency result is “inactive”.

`Cc1[nH]c2ccccc2c1/C=N/NC(=O)c1cc(-c2ccncc2)nc2ccccc12`: the Potency result was “inactive”. Under `Cc1ccc2c(c1C)NC(=O)CC(c1ccccc1O)=N2` stands “inactive”.

On to `CS(=O)(=O)N1N=C(c2ccccc2)CC1c1ccc2c(c1)OCO2` (stereo not given), for which the Potency was 14 µM (active). Take `Cc1ccc(CN(C(=O)c2ccccc2F)c2ccccn2)o1`: the Potency entry is “inactive”. For `COc1ccc(O)c(C(=O)c2coc(=N)c(C(=O)Nc3ccc(SC(F)F)cc3)c2)c1` the value was 23.1 µM (active); for `O=C(COc1ccccc1-c1ccccc1)NN=C1CCCC1`, “inactive”. For `C=CCSc1nnc(C)c(/C=C/Nc2ccc(Cl)cc2)n1` the value was 20.6 µM (active); for `CCOC(=O)C1=C(Cc2ccc(Cl)cc2)C(=O)c2ccccc2C1=O`, 16.4 µM (active).

As to `CCCC(=O)Nc1nc2ccc(NC(=O)c3ccccc3F)cc2s1`, the Potency result was “inactive”. As for `CCCOc1ccccc1C1CC(=O)NC2=C1C(=O)CCC2` (stereo not given), the Potency entry was “inactive”. For the molecule `COc1cc(-c2nc3ccc(C)cn3c2NCc2ccccc2)ccc1SC1CCCCC1`, the Potency result is “inactive”.

Take `CC(C)N1CCc2c(sc(NC(=O)c3ccc(S(=O)(=O)N4CCOCC4)cc3)c2C#N)C1`: the Potency was 20.6 µM (active).

With `Cc1nc(NC(=O)/C=C/c2ccco2)sc1C`, the Potency entry was “inactive”. For `COc1ccc(S(=O)(=O)NN(C)c2nc(C(F)(F)F)nc3ccccc23)cc1` the value was “inactive”; for `Nc1ccc(/C=C/c2cc(Cl)nc3ccccc23)cc1`, 20.6 µM (active); for `CCC(=O)Nc1ccccc1-c1nc2ccccc2n(C(C)C(=O)Nc2ccc(OC)cc2)c1=O` (stereo not given), 18.4 µM (active). Under `COc1cccc(NC(=O)c2sc3nc(C)c(C(=O)Nc4ccc(C)cc4C)c(-c4ccco4)c3c2N)c1` stands “inactive”; under `Cc1ccc2oc(/N=C(\N)NC(=O)C(C)(C)C)nc2c1`, “inactive”; under `C=CCSc1nc2ccccc2n1C(=O)/C=C/c1cc(OC)c(OC)c(OC)c1`, “inactive”. In the case of `CCn1c2ccccc2c2cc(NC(=O)CNCc3ccccc3OC)ccc21`, the Potency result is “inactive”. For `Cc1noc(C)c1COc1ccc(C(=O)NNC(=O)c2ccccc2F)cc1` the value was “inactive”; for `CC(=O)/C(=C\N(C)C)Sc1ccc(Cl)cc1`, “inactive”. With `COc1cc(-c2noc(C)c2/C=C/c2cccc([N+](=O)[O-])c2)cc(OC)c1OC`, the Potency result is “inactive”. Under `O=C1CC(c2cc(Br)ccc2F)c2cc3c(cc2N1)CCC3` (stereo not given) stands “inactive”; under `N#Cc1c(-c2ccccc2)c(-c2ccccc2)nn(CC(=O)NNC(=O)Nc2ccccc2)c1=O`, “inactive”; under `COc1ccccc1OCC(=O)N/N=C/C=C/c1ccc([N+](=O)[O-])o1`, 16.4 µM (active). Under `O=C(Nc1nc2ccccc2s1)c1ccc([N+](=O)[O-])o1` stands “inactive”; under `CCCOc1cc(N(CC)CC)ccc1/C=C(/C#N)c1nc2ccc(C)cc2[nH]1`, 18.4 µM (active); under `O=S(=O)(Nc1cc(Sc2ncn[nH]2)c(O)c2ccccc12)c1ccccc1`, “inactive”. For `Cc1ccc(NS(=O)(=O)c2cc([N+](=O)[O-])ccc2N/N=C/c2sc(N3CCOCC3)nc2-c2ccccc2)c(C)c1` the value was 0.158 µM (active). As for `Cn1c(N)c(-c2ccccc2)c2ccc([N+](=O)[O-])cc2c1=O`, the Potency is 15.8 µM (active).

For `Cc1ccc(CNC(=O)C2CC(c3cc(C(F)(F)F)cc(C(F)(F)F)c3)=NO2)o1` (stereo not given), the Potency entry was “inactive”. For `CCOc1ccc2nc(N3C(=O)/C(=C/c4ccc(Cl)cc4)NC3=S)sc2c1` the value was 11.6 µM (active). For `Cc1[nH]c2ccccc2c1/C=N/Nc1ccc([N+](=O)[O-])cc1` the value was 13 µM (active); for `CCOc1cc(/C=C(\C#N)c2nc(-c3cccs3)c(NC(C)=O)s2)ccc1O`, 23.1 µM (active); for `O=C(NC(=S)N1CCc2ccccc21)c1ccco1`, “inactive”. Under `Cc1ccc(NC(=S)NC(=O)c2ccc(F)cc2)cc1S(=O)(=O)Nc1cccc(Cl)c1` stands “inactive”; under `O=C(O)Cc1sc(NC2CCCCC2)nc1-c1ccc(Cl)cc1`, “inactive”; under `COc1cc(Cl)c(C)cc1NC(=O)CN1CCN(C(=O)C2CC2)CC1`, “inactive”.

Consider `COc1ccc(-c2cc(NC=O)c3ncc(-c4cccc(C(F)(F)F)c4)n3c2)cc1OC`, for which the Potency entry was “inactive”. On to `COc1ccc(/C=N\NC(=O)c2cc3c(ccc4ccccc43)o2)cc1O`, for which the Potency result is “inactive”.

For the molecule `O=C(COC(=O)c1ccc(NS(=O)(=O)c2cccs2)cc1O)NCc1ccccc1`, the Potency result is “inactive”. As to `CC[n+]1c(/C=C/N(C)c2ccccc2)oc2ccc(F)cc21`, the Potency was 17.7 µM (active). `COc1cc2cc(-c3ccc(OC)c(OC)c3C)nc(N)c2cc1OC`: the Potency result was “inactive”. Regarding `COc1ccc(-n2c(O)c(/C=N/NS(=O)(=O)c3cccc([N+](=O)[O-])c3)c3ccccc3c2=O)cc1OC`, the Potency was 15.8 µM (active). Under `O=C(O)CSc1c2ccccc2cc2ccccc12` stands “inactive”. For `CN(C)C(=O)c1cccc(-c2cnc3c(NC=O)cc(-c4ccccc4F)cn23)c1` the value was “inactive”; for `COc1ccc(C2CC(c3ccncc3)=NN2c2ccc(S(N)(=O)=O)cc2)cc1` (stereo not given), 10.3 µM (active). On to `COc1ccccc1N1N=C(c2ccc([N+](=O)[O-])cc2)CC1c1ccccc1` (stereo not given), for which the Potency was 1.4 µM (active). Regarding `Cc1ccc(S(=O)(=O)N2CCCCC2CCNC(=O)C(=O)NCc2ccco2)cc1` (stereo not given), the Potency result is “inactive”. Turning to `CC(=O)Nc1ccc(-c2ccnc3c2CC(C(=O)NCc2ccccc2)O3)cc1` (stereo not given), the Potency entry was “inactive”.

As to `N#Cc1ccc(-c2cccnc2)nc1SCC(=O)c1ccccc1`, the Potency is 16.4 µM (active). For `COC(=O)Nc1ccc(S(=O)(=O)N2CCCc3ccccc32)cc1` the value was “inactive”; for `CCN(CC(=O)NCc1ccc(F)cc1)C(=O)/C=C/c1ccc(OC)c(S(=O)(=O)NC(C)C)c1`, “inactive”; for `Cc1sc(-c2cc3c([nH]c2=O)CC(c2ccccc2)CC3=O)nc1-c1ccc(Cl)cc1` (stereo not given), 20.6 µM (active). Consider `CNC(=S)N/N=C/c1ccc(N2CCOCC2)s1`, for which the Potency result is “inactive”.

For `CCCN1CCc2c(sc(NC(=O)c3ccc(S(=O)(=O)N(C)c4ccccc4)cc3)c2C(=O)NC)C1`, the Potency is 18.4 µM (active). In the case of `S=c1[nH]cnc2sc(-c3ccccc3)cc12`, the Potency entry was “inactive”.

Take `COC(=O)/C(=C\Nc1ccc(Cl)cc1Cl)NC(=O)c1ccc(OC)cc1`: the Potency entry is “inactive”. For `COc1ccc(C(=O)c2ccc(OC)c(OC)c2OC)cc1` the value was “inactive”; for `CC1(C)Cc2c(sc3ncnc(NNC(=S)NCc4ccccc4)c23)CO1`, “inactive”; for `CCOc1cc(C#N)c(NC(=O)c2cccnc2)cc1OCC`, “inactive”. Under `Brc1ccc2c(c1)C(c1cccnc1)=NNC(c1cccs1)=N2` stands “inactive”; under `O=[N+]([O-])c1ccccc1S(=O)(=O)Nc1ccc(-c2ccc(N3CCOCC3)nn2)cc1`, 23.1 µM (active); under `C/C(=N/Nc1ccc([N+](=O)[O-])cc1)c1c[nH]c2ccccc12`, 8.2 µM (active). Under `COc1cccc2nccc(/C=C/c3ccc(N(C)C)cc3)c12` stands 20.6 µM (active).

Regarding `CCOC(=O)Nc1ccc2nc(-c3cscn3)[nH]c2c1`, the Potency entry was “inactive”. Under `CCN(CC)c1ccc(/C=C/C(=O)c2ccc(Br)cc2)cc1` stands 25.9 µM (active); under `S=c1[nH]nc(-c2cccnc2)n1/N=C/C(Cl)=C\c1ccccc1`, “inactive”; under `COc1ccc(N=Cc2c(O)n(-c3cccc(C)n3)c(=O)c3ccccc23)c(OC)c1`, 13 µM (active). Under `Cc1cc(-n2c(C)cc(C(=O)CCl)c2C)no1` stands “inactive”. For `COc1ccc(NC(=S)Nc2ncccc2C)c(OC)c1` the value was “inactive”; for `CN1CCc2c(sc3c2C(=O)NC(c2ccc(-c4ccc(Cl)cc4)o2)N3)C1` (stereo not given), 11.6 µM (active).

As to `CCn1c(CNC(=O)c2cc(OC)c(OC)c(OC)c2)cc2cc(C)ccc21`, the Potency result was “inactive”. On to `Cc1c(CCCl)c(Cl)n2c(nc3ccccc32)c1C#N`, for which the Potency result is “inactive”. For `CCOC(=O)c1ccc(NC(=O)CSc2nc(-c3ccc(F)cc3)cc(C(F)(F)F)c2C#N)cc1` the value was 20.6 µM (active). With `O=C(NC(=S)Nc1ccccc1N1CCCCC1)c1ccccc1`, the Potency entry was “inactive”. For `N#CC1CC(c2ccccc2)Nc2cc(Cl)ccc2N1` (stereo not given) the value was “inactive”. For `CCOc1ccc(C(=O)COC(=O)Cc2n[nH]c(=O)c3ccccc23)cc1` the value was “inactive”; for `O=C1/C(=C/c2ccc(N3CCCC3)cc2)NC(=S)N1C1CC1`, 3.66 µM (active). On to `Oc1ccc(C=NNC(=S)Nc2ccc(F)cc2)c(O)c1`, for which the Potency entry was “inactive”.

Regarding `COc1ccc(N=Cc2oc3ccc4ccccc4c3c2O)cc1`, the Potency is 7.31 µM (active). Under `O=S(=O)([N-]c1nc2ccccc2nc1-[n+]1ccc(-c2ccncc2)cc1)c1ccccc1` stands “inactive”; under `CC[n+]1ccc(/C=C2\Sc3ccccc3N2CCCS(=O)(=O)[O-])c2ccccc21`, 20.6 µM (active). Under `COc1ccc(-c2cc(-c3cccs3)nc3sc(C#N)c(N)c23)cc1` stands 16.4 µM (active); under `CN(/N=C/c1ccc(N(C)C)cc1)C1=NS(=O)(=O)c2ccccc21`, 17.7 µM (active).

Consider `COc1ccc(-c2cnnc(N/N=C/c3ccc(O)c(OC)c3)n2)cc1`, for which the Potency entry was “inactive”. For `Cc1ccc(NC(=O)CSc2n[nH]c(-c3ccccn3)n2)cc1` the value was “inactive”; for `C=CCn1cc(/C=C/c2cc[n+](C)cc2)c2ccccc21`, 7.04 µM (active); for `COCCNC(=O)C(=O)Nc1ccc2c(c1)N(S(=O)(=O)c1cccs1)CCC2`, “inactive”. In the case of `Cc1cccc(Nc2nnc(SC/C(O)=C(\C#N)c3nc4ccccc4[nH]3)s2)c1`, the Potency entry was “inactive”.
